# PubChem BioAssay (EPA / NIEHS)
# Results filed as inconclusive are left out. Activity calls are given as the source filed them. How the source made its calls: active means hit-call score of the fitted dose curve at least 0.9, where 1 is the maximum; inconclusive means response in the unintended direction; inactive means score below 0.9.
# Biological target: Cellular tumor antigen p53 (Homo sapiens) (UniProt P04637)
# Experiment: TOX21_p53_BLA_p4_ratio: Tox21 HCT-116 p53 Agonism Beta-lactamase Assay, Ratio, Phase 4 (AID 2283601)
# How it was run: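 HCT-116 p53 beta-lactamase reporter cells (4000/well) preincubated 5 h, then compound (217-fold dilution of DMSO stock) for 16 h at 37C. CCF4-AM substrate added 2 h at room temperature; 460/530 nm emission ratio fitted upward versus DMSO.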
# Chain of Cellular tumor antigen p53 (Homo sapiens) (P04637 whole entry, looked up): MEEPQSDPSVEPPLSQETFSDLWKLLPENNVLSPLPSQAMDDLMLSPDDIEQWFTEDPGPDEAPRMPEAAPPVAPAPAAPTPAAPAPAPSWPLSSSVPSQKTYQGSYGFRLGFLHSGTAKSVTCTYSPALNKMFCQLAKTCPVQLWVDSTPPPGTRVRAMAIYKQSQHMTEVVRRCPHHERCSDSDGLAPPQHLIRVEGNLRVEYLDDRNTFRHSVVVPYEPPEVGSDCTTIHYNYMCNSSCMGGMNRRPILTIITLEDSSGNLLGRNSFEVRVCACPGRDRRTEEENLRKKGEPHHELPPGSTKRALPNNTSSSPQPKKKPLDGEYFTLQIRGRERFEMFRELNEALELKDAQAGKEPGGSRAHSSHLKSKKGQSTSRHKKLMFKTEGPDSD
row,Compound,outcome
1,C=C(C)OC(C)=O,inactive
2,CCCCC1C(=O)N(c2ccccc2)N(c2ccccc2)C1=O,inactive
3,O=C(Oc1ccccc1)c1ccccc1C(=O)Oc1ccccc1,inactive
4,C=CC(=O)OCCCCCCOC(=O)C=C,inactive
